Measured values: PubChem BioAssay (NCATS)
Values joined by “and” are separate entries in the source; they are usually repeats but may differ in a detail not shown here. Identical values can stand only once. Records with an inconclusive call do not appear. Active and inactive are the calls of the source. Unless noted, calls follow the shape of the dose curve; as a rule, active = well fitted curve in the direction sought with a large enough effect; inconclusive = small, poorly fitted or top-dose-only effect, or another doubt; inactive = no such curve, though single readings can be large; an effect the other way counts as inactive or inconclusive.

Columns and labels:
[1] = biological target: Alpha-galactosidase A (Homo sapiens) (UniProt P06280); assay: Counterscreen for Glucocerebrosidase Inhibitors: qHTS Assay for Human alpha-Galactosidase at pH 4.5 (AID 992); also: 0% is about no effect
How it was run: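 Enzyme at 2 nM final was combined with compound (0.7 nM to 77 uM) and 80 uM 4-methylumbelliferyl alpha-D-galactopyranoside in 50 mM citric acid, 0.005% Tween-20, pH 4.5. After 20 min at room temperature, fluorescence was read (Ex 365/Em 440 nm); AC50 came from Hill fits.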

[2] = biological target: alpha-glucosidase (Oryza sativa, rice) (UniProt Q653V4); assay: Counterscreen for Glucocerebrosidase Inhibitors: qHTS Assay for Rice alpha-Glucosidase at pH 5.0 (AID 997);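 also: 0% = full activity with enzyme and -100% = basal without enzyme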
How it was run: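 Rice alpha-glucosidase (4 nM final) with 400 uM 4-methylumbelliferyl-alpha-D-glucopyranoside in citrate buffer pH 5.0, 20 min at room temperature, stopped at pH 10; fluorescence 365/440 nm, compounds 0.7 nM–77 uM, AC50 from Hill fits.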

[3] = qHTS Assay for Lipid Storage Modulators (AID 1519; calls by dose curve; as to activity change, negative = inhibition: % is scaled to controls: 0 for no effect and ±100 for the full control effect); settings: Drosophila S3 cells, BODIPY lipid droplet/cell ratio, laser cytometry, cells loaded with oleic acid
How it was run: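 Cells seeded at 5,000 per well were treated with compounds over a concentration series and loaded with oleic acid (400 uM, as added). Lipid droplet fluorescence (488 nm excitation, 500-530 nm channel) was read by laser-scanning cytometry and normalized to 20 uM Triacsin C.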

[4] = Cell Viability - LYMP2-023 (AID 975);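 also: cellular ATP measured by luciferase luminescence as viability proxy; plate controls were DMSO only for no effect and 92 µM tetraoctylammonium bromide control for full effect; nearly all actives have a fitted effect of over 55% in size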
How it was run: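 2500 cells/well, 5 hr 37 C; cpd 24 hr 37 C; CellTiter-Glo, 30 min RT; luminescence. qHTS conc-response, Hill fit -> AC50. Pos ctrl tetraoctylammonium bromide.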

[5] = Cell Viability - LYMP2-025 (AID 976);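 also: plate controls were DMSO only for no effect and tetraoctylammonium bromide control for full effect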
How it was run: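 Seed 2500 LYMP2-025 cells/well; 5 hr at 37 C; add compound; 24 hr at 37 C; add CellTiter-Glo; 30 min RT; read luminescence. AC50 from Hill-modelled concentration-response.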

[6] = Cell Viability - LYMP2-002 (AID 977);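 also: compound exposure lasted 24 h at 37 °C; plate controls were DMSO only for no effect and 92 µM tetraoctylammonium bromide for full effect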
How it was run: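 Human lymphoblastoid LYMP2-002 cells, 2500 per well, exposed to compounds for 24 h at 37 C in complete medium; viability read as intracellular ATP by CellTiter-Glo luminescence, AC50 from Hill fits.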

[7] = Cell Viability - LYMP2-006 (AID 978); also: % is scaled to controls: 0 for no effect and ±100 for the full control effect; nearly all actives have a fitted effect of over 60% in size
How it was run: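 In this cytotoxicity screen, the human lymphoblastoid line grew in complete medium with test compounds for 24 hr at 37 C. Cellular ATP served as the viability signal.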

[8] = Cell Viability - LYMP2-007 (AID 979);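 also: cells exposed to compound for 24 h before reading; 0% = DMSO only and the negative end = 92 µM tetraoctylammonium bromide; nearly all actives have a fitted effect of over 60% in size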
How it was run: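 Luminescent ATP signal (CellTiter-Glo) serves as the viability read-out after 24 hr compound treatment of lymphoblastoid cells in complete medium at 37 C. Concentration-response data were fitted to the Hill equation to give AC50 values.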

[9] = Cell Viability - LYMP2-008 (AID 980); also: % is scaled to controls: 0 for no effect and ±100 for the full control effect; nearly all actives have a fitted effect of over 60% in size
How it was run: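 qHTS, human lymphoblastoid line, 2500 cells/well; 5 hr preincubation, 24 hr compound, 37 C. CellTiter-Glo ATP luminescence. AC50 via Hill equation. Tetraoctylammonium bromide positive control.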

[10] = Cell Viability - LYMP2-010 (AID 981); also: % is scaled to controls: 0 for no effect and ±100 for the full control effect; nearly all actives have a fitted effect of over 55% in size
How it was run: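 Luminescent ATP signal (CellTiter-Glo) served as the viability read-out. Cells of the human lymphoblastoid line were treated with compound over a concentration range for 24 hours at 37 C, and AC50 values came from Hill-equation modeling.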

[11] = Cell Viability - LYMP2-014 (AID 983);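 also: plate controls were DMSO only for no effect and 92 µM tetraoctylammonium bromide for full effect; nearly all actives have a fitted effect of over 50% in size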
How it was run: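 Luminescent ATP signal (CellTiter-Glo, 30 min at room temperature) serves as the viability read-out after 24 hr compound exposure at 37 C. Cells were seeded at 2500 per well and settled 5 hr beforehand.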

[12] = Cell Viability - LYMP2-016 (AID 984); also: % is scaled to controls: 0 for no effect and ±100 for the full control effect; nearly all actives have a fitted effect of over 55% in size
How it was run: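 Concentration-dependent ATP depletion measured in LYMP2-016 lymphoblastoid cells, 24 h, 37 C; luciferase-based luminescent detection; Hill-equation AC50.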

[13] = Cell Viability - LYMP2-018 (AID 985);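 also: plate controls were DMSO only for no effect and tetraoctylammonium bromide at 92 µM for full effect; nearly all actives have a fitted effect of over 50% in size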
How it was run: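 Luminescent ATP signal (CellTiter-Glo, read after 30 min at room temperature) reports viable cells after 24 hr compound treatment at 37 C. Concentration-response data were fitted to the standard Hill equation for AC50.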

[14] = Cell Viability - LYMP2-020 (AID 986);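 also: plate controls were DMSO only for no effect and tetraoctylammonium bromide at 92 µM for full effect; nearly all actives have a fitted effect of over 55% in size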
How it was run: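 Luminescent ATP signal (CellTiter-Glo, 30 min at room temperature) is the read-out after 24 h compound treatment of lymphoblastoid cells at 37 C. AC50 values come from Hill-equation fits across concentrations.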

[15] = Cell Viability - LYMP2-024 (AID 988);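 also: plate controls were DMSO only for no effect and 92 µM tetraoctylammonium bromide for full effect; nearly all actives have a fitted effect of over 60% in size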
How it was run: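 Steps: seed 2500 cells/well, 5 hr 37 C; add compound, 24 hr 37 C; add CellTiter-Glo, 30 min room temperature; read luminescence. AC50 derived by Hill modelling of concentration-dependent ATP loss.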

[16] = Cell Viability - LYMP2-026 (AID 989); also: % is scaled to controls: 0 for no effect and ±100 for the full control effect; nearly all actives have a fitted effect of over 50% in size
How it was run: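 Luminescent ATP signal (CellTiter-Glo, 30 min room temperature) measures viable lymphoblastoid cells after 24 hr compound treatment at 37 C. Decreased ATP reflects acute toxicity; AC50 values come from Hill-equation modeling.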

[17] = Cell Viability - LYMP1-002 - Assay at 24 hr (AID 993); also: % is scaled to controls: 0 for no effect and ±100 for the full control effect
How it was run: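 Cells plated 2500/well, 5 hr 37 C; compounds added, 24 hr 37 C; CellTiter-Glo added, 30 min RT; luminescence read. Tetraoctylammonium bromide positive control. Hill-equation AC50.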

[18] = Cell Viability - LYMP1-002 - Assay at 40 hr (AID 994)
How it was run: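 Luminescent ATP signal served as the viability readout, with decreases taken as toxicity. Cells were treated with compounds across a concentration range for 40 hours at 37 C, and AC50 values came from standard Hill modeling.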

[19] = Cell Viability - LYMP2-022 (AID 987)
How it was run: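 qHTS: human lymphoblastoid cells 2500/well; 5 hr 37 C; cpd added; 24 hr 37 C; CellTiter-Glo, 30 min RT; luminescence. AC50 via Hill fit; tetraoctylammonium bromide positive ctrl.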

[20] = measured here: cell count channel max response
[21] = measured here: lipid channel max response

Chain of Alpha-galactosidase A (Homo sapiens) (P06280 whole entry, looked up): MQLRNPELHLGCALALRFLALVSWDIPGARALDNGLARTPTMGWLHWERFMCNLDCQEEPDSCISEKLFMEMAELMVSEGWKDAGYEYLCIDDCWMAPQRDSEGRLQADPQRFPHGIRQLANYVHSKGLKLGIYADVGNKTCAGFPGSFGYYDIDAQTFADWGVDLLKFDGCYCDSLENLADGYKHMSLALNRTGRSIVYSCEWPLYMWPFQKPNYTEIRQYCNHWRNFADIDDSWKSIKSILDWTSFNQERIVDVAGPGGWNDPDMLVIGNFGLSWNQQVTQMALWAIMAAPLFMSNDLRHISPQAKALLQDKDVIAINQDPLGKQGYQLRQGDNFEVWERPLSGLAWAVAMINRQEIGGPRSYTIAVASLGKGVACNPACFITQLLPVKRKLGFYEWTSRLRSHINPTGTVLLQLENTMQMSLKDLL

c1cnc(N2CCN(Cc3ccc4c(c3)OCO4)CC2)nc1
-1.42% and -12.3%: max response [3, 20]
inactive: outcome [1] | outcome [2] | activity change, negative = inhibition ([3]; at 25.7 µM (top of the series)) 3.16% | activity change, negative = inhibition ([3]; at 57.5 µM (top of the series)) 2.74%
3.03% and -8.1%: max response [3, 21]

COc1ccc(CN(CCN(C)C)c2ccccn2)cc1
5.42% [middle of 4 runs]: max response [3, 20]
inactive: outcome [4] | outcome [5] | Potency [6] | Potency [7] | outcome [8] | outcome [9] | Potency [10] | outcome [11] | outcome [12] | Potency [13] | Potency [14] | Potency [15] | outcome [16] | outcome [1] | outcome [17] | Potency [18] | outcome [2] | activity change, negative = inhibition ([3]; at 25.7 µM (top of the series)) 1.57% | activity change, negative = inhibition ([3]; at 57.5 µM (top of the series)) 2.66% and 4.86% and -0.667%

NC/C=C/C(=O)O
5.6%: max response [3, 20]
13.9%: max response [3, 21]
inactive: activity change, negative = inhibition ([3]; at 57.5 µM (top of the series)) 6.98%

O=c1[nH]c(=O)n([C@H]2C[C@H](O)[C@@H](CO)O2)cc1Br
1.8% and -25.8%: max response [3, 21]
inactive: outcome [4] | outcome [5] | Potency [6] | Potency [7] | outcome [8] | outcome [9] | Potency [10] | outcome [11] | outcome [12] | Potency [13] | Potency [14] | Potency [19] | Potency [15] | outcome [16] | outcome [1] | outcome [17] | Potency [18] | outcome [2] | activity change, negative = inhibition ([3]; at 57.5 µM (top of the series)) -1.72% and -8.79%
5.46% and -18.7%: max response [3, 20]

CN1CCN(C2=Nc3ccccc3Oc3ccc(Cl)cc32)CC1
7.38% and 8.12% and -19.5%: max response [3, 21]
inactive: outcome [1] | outcome [2] | activity change, negative = inhibition ([3]; at 25.7 µM (top of the series)) -4.84% | activity change, negative = inhibition ([3]; at 57.5 µM (top of the series)) 10% and 2.23%
14.9% and 0.863% and -23%: max response [3, 20]

CCCC(C(=O)OCCN(CC)CC)(c1ccccc1)c1ccccc1
-3.68% and -8.12% and 19.2%: max response [3, 20]
inactive: outcome [1] | outcome [2] | activity change, negative = inhibition ([3]; at 25.7 µM (top of the series)) -1.67% | activity change, negative = inhibition ([3]; at 57.5 µM (top of the series)) -2.92% and 2.44%
-5.52% and -10.9% and 21.5%: max response [3, 21]

CN(C)CCOC(=O)COc1ccc(Cl)cc1
inactive: outcome [1] | outcome [2] | activity change, negative = inhibition ([3]; at 25.7 µM (top of the series)) 0.143% | activity change, negative = inhibition ([3]; at 57.5 µM (top of the series)) 11.6% and 1.09%
1.25% and 39.9% and -9.35%: max response [3, 21]
1.9% and 22.5% and -10.8%: max response [3, 20]

CCN1CCC[C@H]1CNC(=O)c1c(O)c(Cl)cc(Cl)c1OC
12.1% and 6.79%: max response [3, 20]
12.8% and 10.2%: max response [3, 21]
inactive: activity change, negative = inhibition ([3]; at 57.5 µM (top of the series)) 1.67% and 3.44%
